Consider 53 compounds from PubChem BioAssay (NCATS).

A short description of experiment [1]: qHTS for Inhibitors of the Aldehyde Dehydrogenase Family (ALDH1A2, ALDH1A3, ALDH2, ALDH3A1) (AID 2061307). Further: nearly all actives have a fitted effect of over 50% in size. On potency: test system not described further here; potency means the concentration at half of the fitted maximal effect. For orientation: qHTS replaces the single test concentration by a dilution series.
For experiment [2], the target named is Aldehyde dehydrogenase, mitochondrial (Homo sapiens) (UniProt P05091). Kind of experiment: qHTS for Inhibitors of the Aldehyde Dehydrogenase Family (ALDH2) Primary screen (AID 2061308). Further: nearly all actives have a fitted effect of over 55% in size.
Experiment [3] addresses Retinaldehyde dehydrogenase 3 (Homo sapiens) (UniProt P47895). Kind of experiment: qHTS for Inhibitors of the Aldehyde Dehydrogenase Family (ALDH1A3) Confirmatory screens (AID 2061311). Further: nearly all actives have a fitted effect of over 60% in size. Further: potency means the concentration at half of the fitted maximal effect.
The target of experiment [4] is Retinal dehydrogenase 2 (Homo sapiens) (UniProt O94788). The experiment in a line: qHTS for Inhibitors of the Aldehyde Dehydrogenase Family (ALDH1A2) Confirmation screens (AID 2061314). Further: nearly all actives have a fitted effect of over 65% in size. Further: potency means the concentration at half of the fitted maximal effect.
For experiment [5], the target named is Retinaldehyde dehydrogenase 3 (Homo sapiens) (UniProt P47895). The experiment in a line: qHTS for Inhibitors of the Aldehyde Dehydrogenase Family (ALDH1A3) Primary screen (AID 2061315). Further: potency means the concentration at half of the fitted maximal effect.

Where “and” joins values, the source holds several entries; their conditions need not be identical. Identical values can stand only once. Results filed as inconclusive are left out. Entries that show only a call come without a potency. Values without a mark were called inactive. Calls of active or inactive are those of the source. The call rests on the fitted dose curve; in most records, active means well fitted curve in the direction sought with a large enough effect; inconclusive means small, poorly fitted or top-dose-only effect, or another doubt; inactive means no such curve, though single readings can be large; an effect the other way counts as inactive or inconclusive.

As for `COc1ccc(NC(=O)c2ccc3ccccc3n2)cc1S(N)(=O)=O`, the Potency entry in experiment [1] is “inactive”. On the same count and under the same terms, the value for `Cc1c(P(=S)(c2ccccc2)c2ccccc2)[n+]2ccccc2n1C/C=C/c1ccc2ccccc2c1` was 3.55 µM (active); that for `c1cc(NC2CNC2)nc(-c2cnc3ccccn23)c1` was “inactive”; that for `Cc1sc(-n2nc(-c3ccccc3)c(Cc3ccc(S(N)(=O)=O)cc3)c2N)nc1C(=O)O` was “inactive”. For the compound `COc1ccc(-n2nnc(-c3nc(-c4cccs4)no3)c2N)cc1OC`, the Potency result in experiment [1] is “inactive”. Take `Cc1c2c(=O)n(-c3ccccc3)[nH]c2cc(=O)n1CCCN1CCOCC1`: the Potency result in experiment [1] is “inactive”. Regarding `O=Cc1ccc(N2Cc3ccccc3C2)cc1`, the Potency result in experiment [1] was “inactive”. With `CC(Sc1nc2c(cnn2C2COC2)c(=O)n1-c1ccccc1)c1ccccc1` (stereo unspecified), the Potency entry in experiment [1] was “inactive”. Consider `O=C(c1ccc2ccccc2c1)c1no[n+]([O-])c1C(=O)c1ccc2ccccc2c1`, for which, in experiment [1], the Potency was 5.04 µM (active). Turning to `O=C(c1cc(-c2ccccc2Cl)nc2ccccc12)N1CCN(c2ccccc2O)CC1`, the Potency result in experiment [1] is “inactive”. Consider `CC(=O)Nc1ccc(NC(=O)c2cc(=O)c3ccccc3o2)cc1`, for which, in experiment [1], the Potency result was “inactive”.

Consider `O=C(Nc1cc(C(F)(F)F)ccc1Cl)c1nc2ccccc2nc1N1CCCCC1`, for which the Potency result in experiment [1] is “inactive”. In the case of `O=C(Nc1cccc(Nc2ccccc2)c1)c1ccc(-c2cccc([N+](=O)[O-])c2)o1`, the Potency in experiment [1] is 1.27 µM (active). Take `O=C([C@H](NS(=O)(=O)c1ccc2[nH]c(=O)ccc2c1)c1ccc(F)cc1)N(Cc1ccco1)Cc1cccs1`: the Potency in experiment [1] was 25.2 µM (active).

Turning to `O=C1C=CC(=O)N1c1ccc(N2CCOCC2)cc1`, the Potency in experiment [1] is 1.13 µM (active).

Turning to `O=C(O)c1ccc(-c2ccc3ncnc(NCc4cccs4)c3c2)o1`, the Potency result in experiment [1] is “inactive”. Turning to `Fc1ccc(CN2CCC(N(CCc3ccccc3)Cc3ccccc3)CC2)cc1`, the Potency result in experiment [1] was “inactive”. Consider `COc1cccc(Nc2nc(C)c(C(=O)Nc3ccccc3)s2)c1`, for which the Potency result in experiment [1] is “inactive”.

With `CCc1ccc(CNC(=O)c2cnc3c(C)cccn3c2=O)cc1`, the Potency result in experiment [1] was “inactive”. As for `Cc1cc(SCc2sc(-c3ccc(F)cc3)nc2C)ccc1OCC(=O)O`, the Potency result in experiment [1] is “inactive”. Turning to `COc1ccc(-n2ncc3c2CCCC3NC(=O)CN(C)C)cc1` (stereo unspecified), the Potency entry in experiment [1] was “inactive”. On the same count and under the same terms, the value for `Oc1[nH]c2ccccc2c1N=NC(=S)Nc1cccnc1` was “inactive”.

Consider `COc1ccc(-c2cc(C(=O)Nc3ccc(C(N)=O)cc3F)sc2C)cc1`, for which the Potency result in experiment [1] is “inactive”.

Regarding `COc1cc(NC(=S)N=Nc2c(O)[nH]c3ccccc23)cc(OC)c1OC`, in experiment [1], the Potency result was “inactive”.

In the case of `CC1=C[C@@H](CNC(C)C)[C@H](C(C)C)C[C@H]1Cc1nnc(-c2ccncc2)o1`, in experiment [1], the Potency result is “inactive”. Take `Cc1ccccc1CN1CCN(Cc2ccc3ccccc3n2)CC1CCO` (stereo unspecified): the Potency in experiment [1] was 3.18 µM (active).

`COc1ccc2c(c1)C(C)(CCN(C)C)C(=O)N2C` (stereo unspecified): the Potency entry in experiment [1] was “inactive”. `O=C(O)c1csc(-n2nc(C(F)(F)F)cc2-c2ccc(Cl)cc2)n1`: the Potency result in experiment [1] was “inactive”. As to `O=C(Nc1cccc(S(=O)(=O)N2CCOCC2)c1)c1ccc(CN2CCc3ccccc3C2)cc1`, the Potency in experiment [1] is 3.98 µM (active). On the same count and under the same terms, the entry for `CC(NC(=O)c1c(O)nc2ccccn2c1=O)c1ccccc1` (stereo unspecified) is “inactive”; for `COc1ccc2c(c1)CCNC2Cc1ccc(OC)c(O)c1` (stereo unspecified) it is “inactive”. As for `COc1ccc(NC(=O)Cn2ncc3ccccc3c2=O)cc1S(=O)(=O)N1CCOCC1`, the Potency result in experiment [1] is “inactive”. The same measure, in the same setting: the entry for `COc1ccc(-n2c(C)c(C(=O)c3ccccc3)c3cc(O)ccc32)cc1` is “inactive”; for `CC(=O)c1cc2c(cc1NC(=O)c1cnn(-c3ccc(F)cc3F)c1)OCO2` it is “inactive”. Same read-out and setting: the value for `Nc1ccc(Cn2ccc3c4c(N)nc(N)nc4ccc32)cc1` was “inactive”. Still for that read-out and setting: the figure for `c1coc(-c2ccc3nncn3c2)c1` is 8.96 µM (active); for `O=C(Nc1cccc(S(=O)(=O)N2CCOCC2)c1)c1cc(-c2cccnc2)nc2ccccc12` it is “inactive”.

Regarding `COc1cc2nc(N3CCN(C)CC3)nc(N)c2cc1OC`, the Potency entry in experiment [1] is “inactive”. As to `COc1ccc(C2CC(=O)Nc3nc(N4CCCCC4)sc32)c(OC)c1` (stereo unspecified), in experiment [1], the Potency entry is “inactive”. In the case of `COC(=O)c1ccc(NC(=O)CN(c2cccc(C(F)(F)F)c2)S(C)(=O)=O)cc1`, in experiment [1], the Potency entry was “inactive”. For `O=C(O)c1csc(-n2[nH]c(-c3c(F)cccc3F)cc2=O)n1`, the Potency entry in experiment [1] was “inactive”. With `CC(=O)NC(C)c1cc(F)c2cccnc2c1O` (stereo unspecified), the Potency in experiment [1] was 2.52 µM (active); in experiment [3], 11.3 µM (active); in experiment [4], 10.1 µM (active). Further, the Potency result in experiment [2] and in experiment [5] was “inactive” each time. In the case of `O=C(O)c1ccc(-c2noc(-c3ccccc3F)n2)cc1`, the Potency was 3.98 µM (active) and 1.2 µM (active) in experiment [1]; 0.565 µM (active) in experiment [3]. The Potency result in experiment [2] and in experiment [4] was “inactive” each time. As to `N#Cc1cccc(C#N)c1-c1nc2c3ccccc3c3cc(Cl)ccc3c2[nH]1`, the Potency entry in experiment [1], in experiment [2] and in experiment [4] was “inactive” throughout. Moreover, the Potency in experiment [3] was 5.65 µM (active); in experiment [5], 25.1 µM (active). Take `Cc1ccccc1Nc1nc(C#N)nc(NC2CCCC2)n1`: the Potency was 10.1 µM (active) in experiment [1] and 12.7 µM (active) in experiment [4]. Besides, the Potency entry in experiment [2] and in experiment [5] was “inactive” throughout. For the same compound, the activity change, negative = inhibition in experiment [3] was -21.8% [at 0.0073 µM].

`Cc1sc(NC(=O)Cc2ccc3c(c2)OCO3)nc1-c1ccc2c(c1)CCN2C(=O)c1ccccc1OC(F)(F)F`: the Potency in experiment [1] was 3.16 µM (active).

For the compound `C=C1CN(Cc2ccc(C(=O)Nc3ccccc3N)cc2)C(=O)c2ccccc21`, the Potency in experiment [1] was 15.8 µM (active). Moreover, the Potency result in experiment [2], in experiment [3], in experiment [4] and in experiment [5] was “inactive” throughout. As for `COc1cccc(-c2nc(-c3ccc(C(=O)O)cc3)no2)c1`, the Potency in experiment [1] is 1.2 µM (active); in experiment [3] it was 0.504 µM (active). The Potency result in experiment [2] and in experiment [4] was “inactive” in each case. Consider `c1cc2c(cc1CNc1ccc(N3CCOCC3)cc1)OCO2`, for which the Potency in experiment [1] was 11.3 µM (active); in experiment [3], 6.34 µM (active). Besides, the Potency entry in experiment [2] is “inactive”. With `CS(=O)(=O)c1cccc(-c2csc3ncnc(NCc4ccccn4)c23)c1`, the Potency in experiment [1] was 14.1 µM (active). Regarding `CCOC(=O)C1CCN(C(=O)C(C)(C)NC(=O)Nc2ccc(N)cc2)CC1`, the Potency entry in experiment [1] and in experiment [2] was “inactive” throughout.

As for `CNc1nc2c(s1)C(c1ccccc1Cl)CC(=O)N2` (stereo unspecified), in experiment [1], the Potency is 11.3 µM (active).

`CCOC(=O)C1CCN(c2ncc(-c3ccc4c(c3)OCCCO4)s2)CC1`: the Potency is 5.65 µM (active) in experiment [1], 10.1 µM (active) in experiment [3] and 4 µM (active) in experiment [4]. For the same compound, the Potency entry in experiment [2] was “inactive”.
